Among the data in ChEMBL document CHEMBL1961873, “Compounds: GSK PKIS; Assays: Nanosyn kinase panel” (2012) are inhibition values, retold here.

For orientation: inhibition means the change of the read-out against control, counted positive when it falls.

In assay [1] the target is T1, Serine/threonine-protein kinase Nek9 (Homo sapiens) (UniProt Q8TD19).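 Note: each value is a mean percent inhibition of NEK9.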
T1 sequence (whole entry): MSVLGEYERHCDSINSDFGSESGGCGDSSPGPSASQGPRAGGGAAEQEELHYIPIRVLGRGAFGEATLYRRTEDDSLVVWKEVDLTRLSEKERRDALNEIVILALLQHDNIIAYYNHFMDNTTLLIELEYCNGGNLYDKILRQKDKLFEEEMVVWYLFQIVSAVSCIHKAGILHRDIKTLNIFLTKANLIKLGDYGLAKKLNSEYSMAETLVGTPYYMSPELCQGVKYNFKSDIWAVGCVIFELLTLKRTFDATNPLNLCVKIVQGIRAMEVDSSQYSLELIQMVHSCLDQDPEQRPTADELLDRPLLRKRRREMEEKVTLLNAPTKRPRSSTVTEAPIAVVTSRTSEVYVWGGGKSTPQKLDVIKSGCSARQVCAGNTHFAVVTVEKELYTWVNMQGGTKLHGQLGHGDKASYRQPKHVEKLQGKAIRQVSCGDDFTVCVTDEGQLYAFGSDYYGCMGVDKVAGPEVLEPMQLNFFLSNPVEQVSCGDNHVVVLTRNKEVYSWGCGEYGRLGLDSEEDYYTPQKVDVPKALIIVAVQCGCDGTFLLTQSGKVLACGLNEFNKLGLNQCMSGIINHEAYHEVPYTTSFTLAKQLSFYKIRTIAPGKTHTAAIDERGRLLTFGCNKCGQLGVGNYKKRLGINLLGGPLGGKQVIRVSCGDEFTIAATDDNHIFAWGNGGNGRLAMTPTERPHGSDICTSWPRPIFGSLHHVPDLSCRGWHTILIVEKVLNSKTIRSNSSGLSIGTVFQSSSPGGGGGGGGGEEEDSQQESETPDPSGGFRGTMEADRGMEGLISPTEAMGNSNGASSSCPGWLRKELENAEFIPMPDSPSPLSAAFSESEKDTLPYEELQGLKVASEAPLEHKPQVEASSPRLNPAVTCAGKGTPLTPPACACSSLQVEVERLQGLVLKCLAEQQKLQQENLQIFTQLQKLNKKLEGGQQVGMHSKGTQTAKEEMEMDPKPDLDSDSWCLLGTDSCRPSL
The following applies: at 1 µM.

For assay [2], the target named is Serine/threonine-protein kinase PLK1 (Homo sapiens) (UniProt P53350). The following applies: at 0.1 µM.
Chain of Serine/threonine-protein kinase PLK1 (Homo sapiens) (P53350 whole entry): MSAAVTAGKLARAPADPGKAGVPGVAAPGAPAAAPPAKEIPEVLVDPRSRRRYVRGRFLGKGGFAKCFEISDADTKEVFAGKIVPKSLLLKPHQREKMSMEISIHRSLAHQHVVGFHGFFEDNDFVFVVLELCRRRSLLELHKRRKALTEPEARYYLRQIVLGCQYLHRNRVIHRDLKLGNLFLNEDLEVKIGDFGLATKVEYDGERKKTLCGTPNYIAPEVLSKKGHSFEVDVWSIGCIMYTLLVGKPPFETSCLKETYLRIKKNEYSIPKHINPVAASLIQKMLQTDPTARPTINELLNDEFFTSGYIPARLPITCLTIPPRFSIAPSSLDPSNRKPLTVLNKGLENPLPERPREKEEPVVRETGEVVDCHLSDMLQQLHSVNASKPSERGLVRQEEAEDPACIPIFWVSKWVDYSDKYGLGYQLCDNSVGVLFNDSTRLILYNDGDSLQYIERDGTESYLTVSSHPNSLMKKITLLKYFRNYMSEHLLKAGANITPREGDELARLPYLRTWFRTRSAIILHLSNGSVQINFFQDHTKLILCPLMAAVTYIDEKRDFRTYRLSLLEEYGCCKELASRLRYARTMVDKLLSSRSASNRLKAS
Assay [3] has the same target. The following applies: at 1 µM.
Assay [4] deals with T2, Dual specificity protein kinase TTK (Homo sapiens) (UniProt P33981).
T2 sequence (whole entry): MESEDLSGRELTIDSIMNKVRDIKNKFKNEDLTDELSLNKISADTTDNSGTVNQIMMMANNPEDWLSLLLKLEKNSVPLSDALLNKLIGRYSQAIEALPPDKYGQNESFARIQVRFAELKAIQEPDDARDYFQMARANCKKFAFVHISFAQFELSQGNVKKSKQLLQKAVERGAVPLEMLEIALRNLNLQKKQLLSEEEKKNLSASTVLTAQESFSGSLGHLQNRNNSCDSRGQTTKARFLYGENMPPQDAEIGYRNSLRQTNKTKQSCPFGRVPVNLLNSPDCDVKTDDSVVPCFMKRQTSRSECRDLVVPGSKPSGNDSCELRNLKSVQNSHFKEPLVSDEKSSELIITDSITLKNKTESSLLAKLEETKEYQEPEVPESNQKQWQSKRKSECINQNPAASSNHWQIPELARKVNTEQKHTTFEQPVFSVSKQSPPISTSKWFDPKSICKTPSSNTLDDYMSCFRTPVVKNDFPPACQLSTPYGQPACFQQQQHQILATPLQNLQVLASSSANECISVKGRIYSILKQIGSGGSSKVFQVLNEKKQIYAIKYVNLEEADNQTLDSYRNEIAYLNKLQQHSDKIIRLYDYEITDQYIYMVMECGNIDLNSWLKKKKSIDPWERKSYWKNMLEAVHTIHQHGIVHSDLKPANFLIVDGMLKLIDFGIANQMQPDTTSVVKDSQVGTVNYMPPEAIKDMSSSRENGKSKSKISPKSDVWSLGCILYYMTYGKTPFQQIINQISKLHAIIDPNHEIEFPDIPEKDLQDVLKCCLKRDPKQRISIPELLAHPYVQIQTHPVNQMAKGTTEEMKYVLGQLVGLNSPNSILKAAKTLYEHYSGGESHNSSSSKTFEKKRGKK
The following applies: at 0.1 µM.

In assay [5] the test system is T3, Receptor-type tyrosine-protein kinase FLT3 (Homo sapiens), P36888 [D835Y].
T3 sequence (whole entry): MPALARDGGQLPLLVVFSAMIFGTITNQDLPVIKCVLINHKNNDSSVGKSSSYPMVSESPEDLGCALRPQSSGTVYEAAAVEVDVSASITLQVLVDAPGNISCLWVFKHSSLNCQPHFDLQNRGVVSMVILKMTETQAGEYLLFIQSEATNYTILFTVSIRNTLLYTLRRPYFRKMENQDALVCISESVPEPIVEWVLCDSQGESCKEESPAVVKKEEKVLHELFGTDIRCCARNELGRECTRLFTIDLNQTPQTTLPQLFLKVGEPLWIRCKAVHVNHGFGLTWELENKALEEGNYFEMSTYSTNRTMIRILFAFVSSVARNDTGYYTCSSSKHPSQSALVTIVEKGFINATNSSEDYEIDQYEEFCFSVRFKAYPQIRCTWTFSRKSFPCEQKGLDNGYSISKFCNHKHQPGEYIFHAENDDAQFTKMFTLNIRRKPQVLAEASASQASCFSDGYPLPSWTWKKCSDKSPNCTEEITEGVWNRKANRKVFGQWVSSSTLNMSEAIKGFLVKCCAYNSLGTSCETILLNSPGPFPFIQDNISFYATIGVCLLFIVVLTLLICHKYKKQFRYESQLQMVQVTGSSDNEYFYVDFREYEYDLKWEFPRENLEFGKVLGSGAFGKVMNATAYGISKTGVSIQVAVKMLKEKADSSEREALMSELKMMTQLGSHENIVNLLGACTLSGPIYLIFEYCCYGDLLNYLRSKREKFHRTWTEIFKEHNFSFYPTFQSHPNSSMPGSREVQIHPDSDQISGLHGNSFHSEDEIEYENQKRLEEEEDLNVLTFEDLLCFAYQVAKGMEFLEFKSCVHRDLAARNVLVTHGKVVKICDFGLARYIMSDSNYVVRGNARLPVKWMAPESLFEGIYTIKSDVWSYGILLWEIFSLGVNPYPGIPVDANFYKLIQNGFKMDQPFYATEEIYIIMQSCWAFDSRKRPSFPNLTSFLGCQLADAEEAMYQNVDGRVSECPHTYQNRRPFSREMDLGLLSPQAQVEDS
The following applies: at 1 µM.

The target in assay [6] is Vascular endothelial growth factor receptor 3 (Homo sapiens) (UniProt P35916). The following applies: at 0.1 µM.
Assay [7] shares this target. The following applies: at 1 µM.
Assay [8] concerns the target Macrophage colony-stimulating factor 1 receptor (Homo sapiens) (UniProt P07333). The following applies: at 0.1 µM.
Assay [9] has the same target. The following applies: at 1 µM.
Assay [10] concerns the target Tyrosine-protein kinase Fyn (Homo sapiens) (UniProt P06241). The following applies: at 0.1 µM.
For assay [11] the target is unchanged. The following applies: at 1 µM.
Assay [12] concerns the target Tyrosine-protein kinase HCK (Homo sapiens) (UniProt P08631). The following applies: at 0.1 µM.
For assay [13] the target is unchanged. The following applies: at 1 µM.
For assay [14], the target named is Insulin-like growth factor 1 receptor (Homo sapiens) (UniProt P08069). The following applies: at 0.1 µM.
Chain of Insulin-like growth factor 1 receptor (Homo sapiens) (P08069 31-736 limits assumed): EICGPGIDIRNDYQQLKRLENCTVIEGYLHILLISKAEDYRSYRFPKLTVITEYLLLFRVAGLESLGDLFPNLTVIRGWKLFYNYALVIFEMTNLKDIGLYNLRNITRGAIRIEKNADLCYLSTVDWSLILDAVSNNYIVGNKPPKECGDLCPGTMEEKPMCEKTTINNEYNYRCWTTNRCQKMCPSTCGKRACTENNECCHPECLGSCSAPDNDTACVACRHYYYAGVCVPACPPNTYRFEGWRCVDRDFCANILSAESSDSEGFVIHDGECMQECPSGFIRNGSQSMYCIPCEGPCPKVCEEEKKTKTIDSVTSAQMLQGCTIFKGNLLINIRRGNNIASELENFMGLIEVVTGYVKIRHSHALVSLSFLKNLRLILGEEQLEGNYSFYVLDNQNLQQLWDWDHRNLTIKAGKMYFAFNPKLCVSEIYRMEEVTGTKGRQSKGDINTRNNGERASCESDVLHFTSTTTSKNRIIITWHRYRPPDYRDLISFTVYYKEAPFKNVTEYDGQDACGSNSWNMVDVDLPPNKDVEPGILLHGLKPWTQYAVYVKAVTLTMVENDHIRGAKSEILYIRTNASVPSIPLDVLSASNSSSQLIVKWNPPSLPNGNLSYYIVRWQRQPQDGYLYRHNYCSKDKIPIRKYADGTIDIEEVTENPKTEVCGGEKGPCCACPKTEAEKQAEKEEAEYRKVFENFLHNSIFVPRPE
Chain of Insulin-like growth factor 1 receptor (Homo sapiens) (P08069 741-1367 limits assumed): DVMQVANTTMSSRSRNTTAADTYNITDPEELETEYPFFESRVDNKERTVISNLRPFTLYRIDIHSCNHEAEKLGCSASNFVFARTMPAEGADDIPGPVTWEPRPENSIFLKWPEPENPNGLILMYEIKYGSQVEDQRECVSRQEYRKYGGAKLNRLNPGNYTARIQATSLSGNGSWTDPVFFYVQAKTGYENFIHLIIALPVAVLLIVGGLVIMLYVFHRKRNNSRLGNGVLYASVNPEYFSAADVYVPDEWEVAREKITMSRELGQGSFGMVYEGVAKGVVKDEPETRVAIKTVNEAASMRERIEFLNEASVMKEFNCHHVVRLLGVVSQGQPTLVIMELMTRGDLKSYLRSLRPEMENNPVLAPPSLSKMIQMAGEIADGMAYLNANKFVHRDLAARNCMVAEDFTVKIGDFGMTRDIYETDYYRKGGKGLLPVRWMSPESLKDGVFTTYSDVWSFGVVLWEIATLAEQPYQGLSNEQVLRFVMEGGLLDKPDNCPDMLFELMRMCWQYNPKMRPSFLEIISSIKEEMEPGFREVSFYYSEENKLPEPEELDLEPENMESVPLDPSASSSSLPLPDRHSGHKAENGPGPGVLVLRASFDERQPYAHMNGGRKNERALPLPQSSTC
For assay [15] the target is unchanged. The following applies: at 1 µM.
Assay [16] has as its target Insulin receptor (Homo sapiens) (UniProt P06213). The following applies: at 0.1 µM.
Assay [17] has the same target. The following applies: at 1 µM.
The target of assay [18] is Insulin receptor-related protein (Homo sapiens) (UniProt P14616). The following applies: at 0.1 µM.
Chain of Insulin receptor-related protein (Homo sapiens) (P14616 27-742 limits assumed): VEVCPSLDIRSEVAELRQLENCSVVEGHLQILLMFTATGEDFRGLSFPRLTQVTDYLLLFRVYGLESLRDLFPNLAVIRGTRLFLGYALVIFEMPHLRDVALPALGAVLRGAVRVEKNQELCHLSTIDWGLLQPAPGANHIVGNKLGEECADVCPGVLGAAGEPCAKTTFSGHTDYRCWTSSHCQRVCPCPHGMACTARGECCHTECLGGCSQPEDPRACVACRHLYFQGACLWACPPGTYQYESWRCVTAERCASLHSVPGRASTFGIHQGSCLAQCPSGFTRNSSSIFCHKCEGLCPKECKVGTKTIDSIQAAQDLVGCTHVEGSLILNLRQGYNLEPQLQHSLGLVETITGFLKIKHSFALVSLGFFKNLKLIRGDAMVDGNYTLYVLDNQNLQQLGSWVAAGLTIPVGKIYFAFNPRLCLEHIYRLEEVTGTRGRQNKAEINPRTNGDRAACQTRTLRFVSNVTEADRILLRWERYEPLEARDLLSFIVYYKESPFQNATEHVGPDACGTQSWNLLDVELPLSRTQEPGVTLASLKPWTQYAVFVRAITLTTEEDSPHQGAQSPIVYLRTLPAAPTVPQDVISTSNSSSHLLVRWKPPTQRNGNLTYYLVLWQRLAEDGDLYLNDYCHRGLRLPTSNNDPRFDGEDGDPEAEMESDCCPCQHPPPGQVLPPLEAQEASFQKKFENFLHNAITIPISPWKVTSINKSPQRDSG
Chain of Insulin receptor-related protein (Homo sapiens) (P14616 747-1297 limits assumed): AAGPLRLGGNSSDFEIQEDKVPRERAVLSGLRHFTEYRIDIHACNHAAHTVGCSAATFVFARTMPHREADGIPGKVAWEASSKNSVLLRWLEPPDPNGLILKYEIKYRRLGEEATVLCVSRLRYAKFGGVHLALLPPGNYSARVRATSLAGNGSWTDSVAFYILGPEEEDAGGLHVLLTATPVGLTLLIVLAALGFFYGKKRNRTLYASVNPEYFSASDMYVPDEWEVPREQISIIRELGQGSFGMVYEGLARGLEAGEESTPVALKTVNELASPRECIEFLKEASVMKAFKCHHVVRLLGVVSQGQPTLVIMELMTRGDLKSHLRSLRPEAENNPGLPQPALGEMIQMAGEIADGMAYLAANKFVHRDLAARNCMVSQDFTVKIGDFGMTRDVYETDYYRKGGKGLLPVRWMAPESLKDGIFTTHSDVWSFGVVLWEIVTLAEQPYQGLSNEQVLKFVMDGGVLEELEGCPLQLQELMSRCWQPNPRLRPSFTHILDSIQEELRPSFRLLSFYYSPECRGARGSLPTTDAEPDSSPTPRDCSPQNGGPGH
The target is the same in assay [19]. The following applies: at 1 µM.
The target in assay [20] is T4, Tyrosine-protein kinase ITK/TSK (Homo sapiens) (UniProt Q08881).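 Note: mean percent inhibition of ITK from the GSK PKIS screen.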
T4 sequence (whole entry): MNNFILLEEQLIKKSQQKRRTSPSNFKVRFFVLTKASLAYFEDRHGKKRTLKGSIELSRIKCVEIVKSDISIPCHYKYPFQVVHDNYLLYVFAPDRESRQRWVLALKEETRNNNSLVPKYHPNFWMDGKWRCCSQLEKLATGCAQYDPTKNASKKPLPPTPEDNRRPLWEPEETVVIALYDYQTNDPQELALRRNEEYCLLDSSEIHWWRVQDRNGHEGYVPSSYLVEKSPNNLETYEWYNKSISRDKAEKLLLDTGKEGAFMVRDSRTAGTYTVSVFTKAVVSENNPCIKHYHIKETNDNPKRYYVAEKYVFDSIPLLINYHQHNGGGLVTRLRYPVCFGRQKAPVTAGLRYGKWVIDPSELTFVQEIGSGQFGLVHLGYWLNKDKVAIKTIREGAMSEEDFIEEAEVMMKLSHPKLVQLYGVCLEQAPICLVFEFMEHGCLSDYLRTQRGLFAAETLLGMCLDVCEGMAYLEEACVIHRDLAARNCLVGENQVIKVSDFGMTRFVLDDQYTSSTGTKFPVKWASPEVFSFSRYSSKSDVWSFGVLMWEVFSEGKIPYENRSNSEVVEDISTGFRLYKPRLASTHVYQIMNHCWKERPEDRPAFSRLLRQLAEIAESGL
The following applies: at 0.1 µM.

Chain of Macrophage colony-stimulating factor 1 receptor (Homo sapiens) (P07333 whole entry): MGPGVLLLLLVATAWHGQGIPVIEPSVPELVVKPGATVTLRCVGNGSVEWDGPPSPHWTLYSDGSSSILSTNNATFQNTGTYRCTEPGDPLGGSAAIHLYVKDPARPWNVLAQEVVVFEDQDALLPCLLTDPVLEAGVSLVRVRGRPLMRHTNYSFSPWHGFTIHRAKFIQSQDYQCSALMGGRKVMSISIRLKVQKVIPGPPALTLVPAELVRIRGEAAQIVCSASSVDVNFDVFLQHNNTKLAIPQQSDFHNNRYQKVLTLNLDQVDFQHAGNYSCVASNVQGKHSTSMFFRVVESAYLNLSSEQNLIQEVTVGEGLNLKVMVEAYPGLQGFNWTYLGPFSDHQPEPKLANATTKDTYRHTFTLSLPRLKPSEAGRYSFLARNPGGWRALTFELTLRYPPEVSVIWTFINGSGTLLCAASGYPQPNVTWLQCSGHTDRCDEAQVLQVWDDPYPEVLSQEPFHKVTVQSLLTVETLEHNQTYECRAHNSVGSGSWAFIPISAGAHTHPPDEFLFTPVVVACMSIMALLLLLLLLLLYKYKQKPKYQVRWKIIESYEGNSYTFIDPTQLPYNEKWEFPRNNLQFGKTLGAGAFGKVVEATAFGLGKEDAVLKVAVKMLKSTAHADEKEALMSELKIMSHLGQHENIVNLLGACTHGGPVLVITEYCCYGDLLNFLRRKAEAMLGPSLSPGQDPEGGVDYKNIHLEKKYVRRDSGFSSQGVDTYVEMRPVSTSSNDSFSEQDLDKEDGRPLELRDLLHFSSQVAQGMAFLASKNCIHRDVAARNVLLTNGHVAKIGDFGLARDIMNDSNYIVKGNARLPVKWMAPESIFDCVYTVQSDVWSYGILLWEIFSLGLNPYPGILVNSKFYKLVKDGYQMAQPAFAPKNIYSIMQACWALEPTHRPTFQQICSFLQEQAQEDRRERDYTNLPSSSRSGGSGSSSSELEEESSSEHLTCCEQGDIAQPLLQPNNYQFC
Chain of Tyrosine-protein kinase Fyn (Homo sapiens) (P06241 2-537 limits assumed): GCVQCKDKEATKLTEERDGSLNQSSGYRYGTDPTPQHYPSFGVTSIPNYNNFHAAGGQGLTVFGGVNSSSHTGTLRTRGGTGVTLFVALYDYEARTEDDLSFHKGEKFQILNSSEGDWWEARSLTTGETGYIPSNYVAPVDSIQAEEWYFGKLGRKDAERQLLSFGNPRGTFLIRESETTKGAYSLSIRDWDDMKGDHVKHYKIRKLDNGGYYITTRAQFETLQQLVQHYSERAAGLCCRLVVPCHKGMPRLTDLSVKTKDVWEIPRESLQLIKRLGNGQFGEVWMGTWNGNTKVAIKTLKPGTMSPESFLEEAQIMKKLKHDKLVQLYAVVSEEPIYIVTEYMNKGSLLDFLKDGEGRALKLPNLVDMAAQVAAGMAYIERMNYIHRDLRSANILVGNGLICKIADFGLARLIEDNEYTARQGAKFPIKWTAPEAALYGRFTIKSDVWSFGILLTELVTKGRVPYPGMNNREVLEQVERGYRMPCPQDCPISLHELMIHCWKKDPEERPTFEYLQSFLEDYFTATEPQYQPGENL

Consider `O=C1NC(=O)C(c2ccccc2Cl)=C1Nc1cccc(O)c1`, for which the inhibition in assay [1] is -5.12%; in [2], 3.44%; in [3] it was 3.38%; in assay [4], 2.7%; in assay [5], 3.87%; in [6], 3.25%. The inhibition in assay [7] was 3.79%; in assay [8], -1.08%; in assay [9], 2.71%; in assay [10], 1.1%; in [11] it was 2.43%; in [12], 3.62%. Besides, the inhibition in [13] was 5.29%; in assay [14] it was 3.77%; in [15], 2.85%; in [16] it was 0.88%; in [17], 4.12%; in assay [18], 7.16%. Also, the inhibition is 2.14% in [19] and 1.12% in assay [20].

Regarding `O=C1Nc2ccc(C(=O)c3ccco3)cc2C1=Cc1cc(Cl)c(O)c(Cl)c1`, the inhibition was 5.76% in assay [1]; 9.81% in assay [2]; 43.2% in [3]; 10.9% in [4]; 29.9% in assay [5]; 6.18% in assay [6]. The inhibition was found to be 12.3% in assay [7]; 26.3% in [8]; 74% in [9]; 3.62% in [10]; 20.7% in assay [11]; 5.82% in [12]. For the same molecule, the inhibition in assay [13] was found to be 17.4%; in assay [14], 4.15%; in [15], 4.7%; in assay [16], 5.71%; in assay [17], 3.98%; in [18] it was 1.08%. The inhibition was 2.14% in assay [19] and 1.31% in assay [20].

Regarding `CC1=C(C(=O)Nc2ccc3[nH]ncc3c2)C(c2ccc(F)cc2)NC(=O)N1` (stereo not given), the inhibition in [1] is 3.09%; in assay [2] it was 2.01%; in assay [3], 1.91%; in assay [4], 3.79%; in [5] it was -1.48%; in assay [6], 18.2%. Further, the inhibition came to 15.4% in assay [7]; 1.12% in assay [8]; 0.9% in [9]; 1.72% in assay [10]; 4.69% in assay [11]; 3.04% in assay [12]. Also, the inhibition in assay [13] stood at 2.81%; in assay [14], 9.13%; in [15], 8.59%; in [16], 4.97%; in assay [17], 4.22%; in assay [18] it was 0.88%. Besides, the inhibition in [19] was found to be 0.72%; in assay [20], 0.65%.

With `CC1=C(C(=O)Nc2ccc3[nH]ncc3c2)C(c2ccc3ccccc3c2)CC(=O)N1` (stereo not given), the inhibition in assay [1] was found to be 2.05%; in assay [2], 2.98%; in assay [3], 1.98%; in [4], 5.26%; in assay [5], 1.5%; in assay [6] it was 1.27%. Besides, the inhibition was found to be 3.27% in assay [7]; 7.17% in assay [8]; 2.62% in assay [9]; 2% in assay [10]; 1.8% in assay [11]; 4.76% in assay [12]. Moreover, the inhibition in assay [13] is 17.9%; in assay [14], 4%; in [15], 6.6%; in [16] it was 4.67%; in assay [17] it was 4.45%; in assay [18] it was 0.94%. Besides, the inhibition in assay [19] came to 1.74%; in [20], 2.6%.

With `CCn1c(-c2nonc2N)nc2c(C#CC(C)(C)O)nc(OC[C@@H](N)c3ccccc3)cc21`, the inhibition is -5.29% in assay [1]; 7.34% in assay [2]; 0.17% in assay [3]; -3.32% in [4]; 2.58% in assay [5]; 17.4% in assay [6]. The inhibition in [7] is 68.9%; in [8], -0.21%; in assay [9], -0.91%; in assay [10], 2.28%; in [11], 2.07%; in assay [12], 5.84%. Moreover, the inhibition in assay [13] is 11.9%; in [14] it was 1.67%; in assay [15], 1.05%; in assay [16], -0.22%; in assay [17] it was -0.5%; in [18] it was 0.45%. The inhibition is 1.06% in assay [19] and 0.21% in assay [20].

Take `CS(=O)(=O)CCNCc1nc(-c2ccc3ncnc(Nc4ccc(F)c(Cl)c4)c3c2)cs1`: the inhibition in assay [1] is -7.92%; in assay [2], 1.65%; in assay [3], 1.15%; in assay [4], 1.71%; in assay [5], 5.8%; in assay [6], 3.61%. For the same molecule, the inhibition in [7] is 6.4%; in assay [8], 1.81%; in assay [9], 3.54%; in assay [10] it was -1.21%; in [11], 3.55%; in [12] it was 4.76%. The inhibition was 13.4% in assay [13]; 3.27% in [14]; 3.4% in [15]; -0.96% in [16]; -3.83% in assay [17]; 2.7% in assay [18]. In addition, the inhibition came out at 1.63% in assay [19] and 1.06% in assay [20].
